Source: PubChem BioAssay (NCI)
Values joined by “and” are separate entries in the source; they are usually repeats but may differ in a detail not shown here. Equal values may be shown once. Compounds without any hit were thinned out: in the full panel of roughly 83,000, 20% have a hit.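 The endpoint reported here, percent growth, reads 100 for growth as untreated, 0 for no net growth and -100 for all cells dead.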 Active and inactive are the calls of the source. Rule for the calls: active = growth percent below 10; inactive = the rest.

Tests used:
Test in all cases: NCI-60 one-dose screen, 48 h (100 = growth as untreated, 0 = no growth, -100 = all killed)
Settings in all cases: 10 µM unless noted
SR leukemia = test system: SR leukemia
RPMI-8226 leukemia = test system: RPMI-8226 leukemia
OVCAR-8 ovarian = test system: OVCAR-8 ovarian
OVCAR-5 ovarian = test system: OVCAR-5 ovarian
OVCAR-4 ovarian = test system: OVCAR-4 ovarian
SK-OV-3 ovarian = test system: SK-OV-3 ovarian
IGROV1 ovarian = test system: IGROV1 ovarian
OVCAR-3 ovarian = test system: OVCAR-3 ovarian
HS 578T breast = test system: HS 578T breast
NCI/ADR-RES ovarian = test system: NCI/ADR-RES ovarian

Measured: growth

COc1c(B(O)O)cc(F)cc1-c1nc2ccc3[nH]ncc3c2c2c1COCC2
active: HS 578T breast 9.63%
inactive: SR leukemia 43.4% | RPMI-8226 leukemia 31.5% | OVCAR-8 ovarian 51.5% | OVCAR-5 ovarian 90.3% | OVCAR-4 ovarian 102% | SK-OV-3 ovarian 82.8% | IGROV1 ovarian 57.8% | OVCAR-3 ovarian 64.1% | NCI/ADR-RES ovarian 93.9%

FC(F)(F)c1cc2c(Cl)ncnc2n1CCN1CCCCC1
inactive: RPMI-8226 leukemia 102% | OVCAR-8 ovarian 14.8% | OVCAR-5 ovarian 95% | OVCAR-4 ovarian 13.5% | SK-OV-3 ovarian 97.2% | HS 578T breast 56.3% | NCI/ADR-RES ovarian 79%
active: SR leukemia -50.9% | IGROV1 ovarian -84.8% | OVCAR-3 ovarian -21.7%

Cc1cc(Cl)ccc1NC(=O)Nc1ccc(-c2ccc3c(c2)NC(=O)/C3=C\c2ccc[nH]2)cc1
inactive: SR leukemia 69.3% | RPMI-8226 leukemia 100% | OVCAR-8 ovarian 104% | OVCAR-5 ovarian 108% | OVCAR-4 ovarian 84.7% | SK-OV-3 ovarian 125% | IGROV1 ovarian 96.2% | OVCAR-3 ovarian 119% | HS 578T breast 102% | NCI/ADR-RES ovarian 104%

O=C1NC(=S)/C(=C/c2cn(-c3ccccc3)nc2-c2ccccc2)S1
active: RPMI-8226 leukemia 5.49% | HS 578T breast 8.03%
inactive: SR leukemia 83.4% | OVCAR-8 ovarian 31.7% | OVCAR-5 ovarian 47.9% | OVCAR-4 ovarian 25.4% | SK-OV-3 ovarian 35.5% | IGROV1 ovarian 29.1% | OVCAR-3 ovarian 36.7% | NCI/ADR-RES ovarian 18.6%

COc1ccc(Nc2nnc(-c3c[nH]c4ccccc34)o2)cc1
inactive: SR leukemia 70.5% | RPMI-8226 leukemia 32.5% | OVCAR-8 ovarian 86.2% | OVCAR-5 ovarian 103% | OVCAR-4 ovarian 85.3% | SK-OV-3 ovarian 74.2% | IGROV1 ovarian 60.9% | OVCAR-3 ovarian 94.4% | HS 578T breast 81.2% | NCI/ADR-RES ovarian 73.8%

Nc1cccc(-n2c(COc3ccc(I)cc3)nc3ccccc32)c1
inactive: SR leukemia 64.7% and 101% | RPMI-8226 leukemia 68.9% and 104% | OVCAR-8 ovarian 93.4% and 106% | OVCAR-5 ovarian 88.6% and 105% | OVCAR-4 ovarian 66.2% and 105% | SK-OV-3 ovarian 64.7% and 102% | IGROV1 ovarian 46.8% and 107% | OVCAR-3 ovarian 87.7% and 83.2% | HS 578T breast 63.2% and 110% | NCI/ADR-RES ovarian 74.3% and 102%

O=C(N=Nc1c(O)[nH]c2ccc(Cl)cc12)c1ccc2nc(-c3ccc(Cl)cc3)[nH]c2c1
inactive: SR leukemia 10.6% | RPMI-8226 leukemia 77.8% | OVCAR-5 ovarian 36.2% | SK-OV-3 ovarian 42% | HS 578T breast 12.2% | NCI/ADR-RES ovarian 94.7%
active: OVCAR-8 ovarian -34.8% | OVCAR-4 ovarian -3.41% | IGROV1 ovarian -11.1% | OVCAR-3 ovarian -5.16%

COc1ccc2[nH]c(=O)c(CSc3ccccc3Nc3nccc(-c4ccc5c(c4)OCO5)n3)cc2c1
inactive: SR leukemia 67.3% | RPMI-8226 leukemia 68.2% | OVCAR-8 ovarian 79.2% | OVCAR-5 ovarian 103% | OVCAR-4 ovarian 61.1% | SK-OV-3 ovarian 112% | IGROV1 ovarian 87.4% | OVCAR-3 ovarian 92.3% | HS 578T breast 89.4% | NCI/ADR-RES ovarian 74.3%

COc1ccc(C(=O)c2c(N)c(C#N)cn2-c2ccc([N+](=O)[O-])cc2)cc1
inactive: SR leukemia 94.5% | RPMI-8226 leukemia 108% | OVCAR-8 ovarian 88.5% | OVCAR-5 ovarian 107% | OVCAR-4 ovarian 101% | SK-OV-3 ovarian 93.9% | IGROV1 ovarian 109% | OVCAR-3 ovarian 122% | HS 578T breast 95.2% | NCI/ADR-RES ovarian 98.2%

Cc1ccc(-c2cc(-c3ccccc3)[nH]c(=O)c2C#N)cc1
inactive: SR leukemia 73.3% | RPMI-8226 leukemia 76.7% | OVCAR-8 ovarian 93.5% | OVCAR-5 ovarian 109% | OVCAR-4 ovarian 94.1% | SK-OV-3 ovarian 107% | IGROV1 ovarian 91.9% | OVCAR-3 ovarian 98.4% | HS 578T breast 84.6% | NCI/ADR-RES ovarian 82.3%

CNS(=O)(=O)N1CCc2c(Br)c3c(c(OC)c2C1CCc1ccccc1)OCO3 (stereo not given)
active: SR leukemia 4.75% | RPMI-8226 leukemia 2.66% | OVCAR-8 ovarian 9.92% | OVCAR-5 ovarian -40% | OVCAR-4 ovarian -2.26% | IGROV1 ovarian -6.68% | OVCAR-3 ovarian -48.8% | HS 578T breast -22.4% | NCI/ADR-RES ovarian -10.9%
inactive: SK-OV-3 ovarian 16.2%

COC(=O)c1ccc(-c2c(-c3ccccc3)c(F)c3oc(C(=O)OC)c(N)c3c2-c2ccccc2)cc1
inactive: SR leukemia 76.9% | RPMI-8226 leukemia 101% | OVCAR-8 ovarian 105% | OVCAR-5 ovarian 96.6% | OVCAR-4 ovarian 97.6% | SK-OV-3 ovarian 98.7% | IGROV1 ovarian 102% | OVCAR-3 ovarian 103% | HS 578T breast 91.1% | NCI/ADR-RES ovarian 94.3%

O=C1N/C(=N\c2nccs2)S/C1=C\c1ccc([N+](=O)[O-])cc1
inactive: SR leukemia 25.5% | OVCAR-8 ovarian 14.3% | OVCAR-5 ovarian 32.8% | OVCAR-4 ovarian 12.4% | SK-OV-3 ovarian 52.7% | IGROV1 ovarian 23.6% | OVCAR-3 ovarian 12.7% | HS 578T breast 20.8%
active: RPMI-8226 leukemia 6.29% | NCI/ADR-RES ovarian 8.78%

COC(=O)c1cc(C(=O)C(F)(F)F)n2c3ccccc3c3ccccc3c12
inactive: SR leukemia 60.7% | RPMI-8226 leukemia 96% | OVCAR-8 ovarian 42.7% | OVCAR-5 ovarian 83.5% | OVCAR-4 ovarian 10.8% | SK-OV-3 ovarian 82.9% | IGROV1 ovarian 40% | OVCAR-3 ovarian 82.9% | HS 578T breast 41.7% | NCI/ADR-RES ovarian 67.7%

CCc1ccccc1-c1nc(CN[C@@H]2C[C@@H]3C[C@H]([C@H]2C)C3(C)C)c(C)o1
active: SR leukemia -15.6% | RPMI-8226 leukemia -13.9% | OVCAR-8 ovarian -66.4% | OVCAR-5 ovarian -87.4% | OVCAR-4 ovarian -42.9% | SK-OV-3 ovarian -79.8% | IGROV1 ovarian -85% | OVCAR-3 ovarian -61.6% | HS 578T breast -43.4% | NCI/ADR-RES ovarian -78.4%

Cc1[nH]nc2ccc3nc(-c4cnn(CCO)c4)c4c(c3c12)CCCC4
active: SK-OV-3 ovarian 9.64% | HS 578T breast -2.52%
inactive: SR leukemia 13.8% | RPMI-8226 leukemia 33.8% | OVCAR-8 ovarian 48.7% | OVCAR-5 ovarian 90.4% | OVCAR-4 ovarian 63.1% | IGROV1 ovarian 44.5% | OVCAR-3 ovarian 90.2% | NCI/ADR-RES ovarian 73.5%

COc1ccc(CCC2NCCc3c(Br)c4c(c(OC)c32)OCO4)cc1 (stereo not given)
active: SR leukemia -6.62% | IGROV1 ovarian 1.92% | OVCAR-3 ovarian 1.09% | HS 578T breast 8.95% | NCI/ADR-RES ovarian -13.9%
inactive: RPMI-8226 leukemia 11% | OVCAR-8 ovarian 27.9% | OVCAR-5 ovarian 11.6% | OVCAR-4 ovarian 42.4% | SK-OV-3 ovarian 28.8%

C/C(=N\Nc1ccc(C(=O)O)cc1)c1cnn(-c2cc(=O)[nH]c3ccc(C)cc23)c1C
inactive: SR leukemia 88.6% | RPMI-8226 leukemia 85.1% | OVCAR-8 ovarian 104% | OVCAR-5 ovarian 99.2% | OVCAR-4 ovarian 94.6% | SK-OV-3 ovarian 94.3% | IGROV1 ovarian 112% | OVCAR-3 ovarian 98.9% | HS 578T breast 92.5% | NCI/ADR-RES ovarian 101%

C=CC[n+]1cccc2c3ccccc3ccc21
inactive: SR leukemia 46.5% | RPMI-8226 leukemia 27.6% | OVCAR-8 ovarian 41.1% | OVCAR-5 ovarian 70.8% | OVCAR-4 ovarian 42% | SK-OV-3 ovarian 77% | IGROV1 ovarian 72.5% | OVCAR-3 ovarian 35.9% | HS 578T breast 43.7% | NCI/ADR-RES ovarian 97.2%

CS(=O)(=O)c1ccc(-n2nc(C(=O)NCc3ccccc3)cc2-c2ccc(Cl)cc2)cc1
inactive: SR leukemia 76.7% | RPMI-8226 leukemia 56.8% | OVCAR-8 ovarian 89.9% | OVCAR-5 ovarian 105% | OVCAR-4 ovarian 71% | SK-OV-3 ovarian 104% | IGROV1 ovarian 95.9% | OVCAR-3 ovarian 99.7% | HS 578T breast 110% | NCI/ADR-RES ovarian 83.9%

CCCCC[C@@H]1C/C=C(\C)[C@@H](O)C(C)(C)C(=O)[C@@H](C)/C=C(\C)[C@@H]2C[C@H](O)C[C@](O)(CC(=O)O1)O2
inactive: SR leukemia 17.1% | OVCAR-8 ovarian 42.3% | OVCAR-5 ovarian 78% | OVCAR-4 ovarian 27.7% | SK-OV-3 ovarian 78.6% | IGROV1 ovarian 58.5% | OVCAR-3 ovarian 35.6% | HS 578T breast 47.7% | NCI/ADR-RES ovarian 19.7%
active: RPMI-8226 leukemia 8.23%

FC(F)(F)c1cc2c(Cl)ncnc2n1CCC1CCOCC1
inactive: RPMI-8226 leukemia 72.2% | OVCAR-8 ovarian 18.1% | OVCAR-5 ovarian 102% | SK-OV-3 ovarian 50.6% | NCI/ADR-RES ovarian 69%
active: SR leukemia -64.3% | OVCAR-4 ovarian -16.5% | IGROV1 ovarian -90.6% | OVCAR-3 ovarian -75.4% | HS 578T breast -42.5%

O=C(OCCOCCO)N(c1cccc(Br)c1)c1nc(SCCN2CCOCC2)nc2c1cnn2CC(Cl)c1ccc(Br)cc1 (stereo not given)
inactive: OVCAR-8 ovarian 19.6% | OVCAR-5 ovarian 34.7% | OVCAR-4 ovarian 23.5% | SK-OV-3 ovarian 25.3% | IGROV1 ovarian 31.8% | OVCAR-3 ovarian 20% | NCI/ADR-RES ovarian 12.3%
active: SR leukemia -27.8% | RPMI-8226 leukemia -25.7% | HS 578T breast -2.13%

Cc1ccc(NC(=O)N/N=C/c2c[nH]c3ccccc23)c(C)c1
active: RPMI-8226 leukemia 9.67% | OVCAR-8 ovarian -23.7% | OVCAR-3 ovarian -33.2% | NCI/ADR-RES ovarian 3.88%
inactive: SR leukemia 12.3% | OVCAR-5 ovarian 15.5% | OVCAR-4 ovarian 47.3% | SK-OV-3 ovarian 21.8% | IGROV1 ovarian 22.3% | HS 578T breast 20.4%

COc1ccc2[nH]c(O)c(N=NC(=O)c3ccc4nc(-c5ccc(Cl)cc5)[nH]c4c3)c2c1
inactive: SR leukemia 34.2% | RPMI-8226 leukemia 103% | OVCAR-8 ovarian 48.4% | OVCAR-5 ovarian 72.1% | OVCAR-4 ovarian 48.9% | SK-OV-3 ovarian 90.8% | IGROV1 ovarian 78.1% | OVCAR-3 ovarian 71.8% | HS 578T breast 37.7% | NCI/ADR-RES ovarian 116%
